Several values for one entry are separate records, joined by “and”; a condition that tells them apart may be missing. Equal values may be shown once. Inconclusive results are not listed. Entries that show only a call come without a potency. Some structures have more than one record in an assay (separate samples or runs), and their calls can disagree. Activity calls are given as the source filed them. Unless noted, the call rests on the fitted dose curve; in most records, active means well fitted curve in the direction sought with a large enough effect in the repeat runs; inconclusive means weak or mixed curves; inactive means no such curve, though single readings can be large; an effect the other way counts as inactive or inconclusive.
Experiments:
[1] = qHTS assay for small molecule agonists of the p53 signaling pathway (AID 651631; calls by dose curve; further: nearly all actives have a fitted effect of over 15% in size)
Procedure, shortened: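 Quantitative high-throughput format: 4,000 p53RE-bla HCT-116 cells/well, 5 h pre-incubation, 16 h compound exposure at 37 °C, 2 h room-temperature substrate step, fluorescence intensity measured.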

[2] = qHTS assay for small molecule agonists of the p53 signaling pathway - cell viability (AID 651633; calls by dose curve; further: nearly all actives have a fitted effect of over 30% in size; further: potency means the concentration at half of the fitted maximal effect)
Procedure, shortened: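 Viability counter-read: CellTiter-Glo luminescence (30 min, room temperature) in the same p53RE-bla plates. These plates had been exposed to compounds for 16 h at 37 C.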

[3] = qHTS assay for small molecules that induce genotoxicity in human embryonic kidney cells expressing luciferase-tagged ATAD5 - cell viability (AID 651634; calls by dose curve; further: nearly all actives have a fitted effect of over 25% in size; further: potency means the concentration at half of the fitted maximal effect)
Procedure, shortened: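 Cytotoxicity counterscreen in HEK293T cells bearing an ATAD5-luciferase reporter: live-cell protease activity measured by CellTiter-Fluor fluorescence after 15.5 hr compound exposure.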

[4] = qHTS assay for small molecule disruptors of the mitochondrial membrane potential - cell viability (AID 720634; calls by dose curve;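 further: human HepG2 liver cancer cells; series mostly up to about 83 µM; nearly all actives have a fitted effect of over 20% in size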)
Procedure, shortened: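 After overnight attachment at 37 C, HepG2 cells received compound or DMSO vehicle for 1 hr. Viability is then taken from ATP-driven luminescence following a 30 min room-temperature CellTiter-Glo step.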

[5] = qHTS assay for small molecule disruptors of the mitochondrial membrane potential (AID 720635); further: potency means the concentration at half of the fitted maximal effect
Procedure, shortened: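 Mitochondrial membrane potential tracked with Mito-MPS dye, red aggregates (ex 540/em 590 nm) against green monomers (ex 490/em 535 nm). Compound treatment 1 hr at 37C, dye 30 min in HepG2.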

[6] = qHTS assay to test for compound auto fluorescence at 590 nm (red) in HepG2 cells (AID 720674)
Procedure, shortened: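 We screened compounds on adherent HepG2 cells, incubating them for an hour at 37 C in 5% CO2 before reading emission at 590 nm under 540 nm excitation; values reflect equivalence to Rose Bengal sodium fluorescence.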

[7] = qHTS assay to test for compound auto fluorescence at 590 nm (red) in HEK293 cells (AID 720679)
Procedure, shortened: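 Each well held 2,000 HEK293 cells in medium containing 10% dialyzed FBS. Following 4-5 hr attachment at 37C, 23 nL test compound or DMSO was added; plates sat overnight, and red fluorescence (540/590nm) was recorded.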

[8] = qHTS assay for small molecules that induce genotoxicity in human embryonic kidney cells expressing luciferase-tagged ATAD5 (AID 651632); further: nearly all actives have a fitted effect of over 15% in size
Procedure, shortened: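 Increased luciferase signal from ATAD5-tagged reporter cells indicates DNA-damage-driven ATAD5 induction. HEK293T cells are treated for 16 hr at 37C before detection with Amplite.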

[9] = qHTS assay to test for compound auto fluorescence at 460 nm (blue) in HEK293 cells (AID 720678)
Procedure, shortened: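 Cells were seeded and left to adhere for 4-5 hr at 37C. Compounds were then pin-transferred. After an overnight incubation at 37C under 5% CO2, intrinsic fluorescence at 405/460 nm was measured and referenced to triamterene.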

[10] = qHTS assay to test for compound auto fluorescence at 535 nm (green) in HepG2 cells (AID 720675)

| SMILES | Potency [1] | Potency [2] | Potency [3] | Potency [4] | Potency [5] | outcome [6] | outcome [7] | Potency [8] | Potency [9] | outcome [10] |
| --- | --- | --- | --- | --- | --- | --- | --- | --- | --- | --- |
| Oc1ccc2ccccc2c1 | inactive | inactive | inactive | inactive | 49.7 µM (active) and 30.6 µM (active) | inactive | inactive | – | – | – |
| CCc1ccccc1O | – | inactive | inactive | inactive | inactive | inactive | inactive | inactive | – | – |
| NCCNCCNCCNCCN | – | inactive | inactive | inactive | inactive | inactive | inactive | inactive | inactive | – |
| CCCCCCC(C)(C)S | – | – | inactive | inactive | inactive | inactive | inactive | inactive | inactive | inactive |
| Nc1c(S(=O)(=O)O)cc(Br)c2c1C(=O)c1ccccc1C2=O | – | inactive | 30.6 µM (active) | inactive | – | inactive | inactive | inactive | – | inactive |
| CCCCCCCCCCC=CC1CC(=O)OC1=O (stereo not drawn) | – | 61.4 µM (active) and inactive | inactive | inactive | 68.9 µM (active) | inactive | inactive | – | inactive | inactive |
| O=S(=O)(Oc1ccc(Cl)cc1Cl)c1ccccc1 | – | – | inactive | – | 27.8 µM (active) and 61.1 µM (active) | inactive | inactive | inactive | – | – |
| Cc1cc(NS(=O)(=O)c2ccc(N)cc2)no1 | – | – | – | inactive | inactive | inactive | inactive | – | inactive | – |
| CCCCCCCCCC(=O)O | – | inactive | inactive | – | – | inactive | inactive | inactive | – | – |
| CCCCCC/C=C/CCCCCCCC(=O)O | – | inactive | inactive | inactive | inactive | inactive | inactive | inactive | – | – |
| CN(CCOc1ccc(CC2SC(=O)NC2=O)cc1)c1ccccn1 (stereo not drawn) | – | inactive | inactive | inactive | 48.3 µM (active) | inactive | inactive | inactive | – | inactive |
| CC1=CC[C@H]2C[C@@H]1C2(C)C | – | inactive | inactive | – | – | inactive | inactive | inactive | inactive | inactive |
| OCC#CCO | inactive | inactive | inactive | inactive | inactive | inactive | inactive | – | inactive | inactive |
| O=Nc1ccc(O)cc1 | – | inactive | inactive | inactive | 670 nM (active) and 13.7 µM (active) | inactive | inactive | inactive | inactive | inactive |
| CN(C)c1cccc(O)c1 | – | inactive | inactive | inactive | 10.9 µM (active) | inactive | inactive | inactive | – | inactive |

From PubChem BioAssay (Tox21)
